Holding throughout (test): DAPPL (digital affinity profiling via proximity ligation, sequencing); 10 mM Tris-HCl pH 7.5, 50 mM NaCl, 1 mM DTT, 4% glycerol, room temperature, 30 min; GST-TFs on glutathione beads, 16-mer random dsDNA library, 0.1% formaldehyde crosslink after washing; high values mean tight binding
Details in all cases: protein: recombinant; tags: N-terminal GST; dsDNA, one strand shown

The target of one assay is T1, ELK3 (Homo sapiens, UniProt P41970 1-407).
T1 sequence: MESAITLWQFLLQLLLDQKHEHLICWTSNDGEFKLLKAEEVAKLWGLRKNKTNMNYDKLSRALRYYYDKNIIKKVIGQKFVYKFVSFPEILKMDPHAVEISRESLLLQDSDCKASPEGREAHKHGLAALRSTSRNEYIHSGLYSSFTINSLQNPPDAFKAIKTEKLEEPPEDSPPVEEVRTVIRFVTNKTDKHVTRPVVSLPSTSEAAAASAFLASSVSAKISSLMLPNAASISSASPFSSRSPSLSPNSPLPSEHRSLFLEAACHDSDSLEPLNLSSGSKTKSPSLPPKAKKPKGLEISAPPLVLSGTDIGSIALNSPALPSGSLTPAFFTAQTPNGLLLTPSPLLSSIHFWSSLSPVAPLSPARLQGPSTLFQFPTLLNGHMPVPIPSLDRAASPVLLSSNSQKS
Summed up: (§1)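 Yeast served to express human transcription factors as GST fusions, which were then captured on glutathione beads and labelled with DNA barcodes. Pooled with a tag-only sample, they were incubated with 200 nmole of a 16-mer random double-stranded DNA library for 30 min at room temperature in Tris/NaCl/DTT/glycerol buffer, washed, crosslinked with 0.1% formaldehyde, ligated by proximity, amplified by PCR and sequenced. Dividing each hexamer's read frequency for a factor by its frequency for the tag-only sample gives the binding signal.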

The target in a further assay is T2, ERF (Homo sapiens, UniProt P50548 1-548).
T2 sequence: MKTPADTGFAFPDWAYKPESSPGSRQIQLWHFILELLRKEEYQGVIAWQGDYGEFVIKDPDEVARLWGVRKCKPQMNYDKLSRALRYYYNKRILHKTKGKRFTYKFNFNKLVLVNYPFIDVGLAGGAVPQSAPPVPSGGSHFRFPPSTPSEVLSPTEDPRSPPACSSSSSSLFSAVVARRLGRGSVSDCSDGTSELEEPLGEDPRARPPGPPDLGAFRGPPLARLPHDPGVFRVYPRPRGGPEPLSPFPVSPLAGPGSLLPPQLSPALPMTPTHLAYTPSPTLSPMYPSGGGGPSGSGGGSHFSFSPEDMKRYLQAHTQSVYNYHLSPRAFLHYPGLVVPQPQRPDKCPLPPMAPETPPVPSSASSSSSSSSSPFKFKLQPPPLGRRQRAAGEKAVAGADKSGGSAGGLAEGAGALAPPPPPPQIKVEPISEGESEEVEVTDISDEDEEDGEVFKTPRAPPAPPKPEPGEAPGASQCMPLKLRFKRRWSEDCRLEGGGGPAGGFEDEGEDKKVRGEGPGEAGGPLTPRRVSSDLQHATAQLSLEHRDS
In short, it runs like this: as §1

For a further assay, the target named is T3, ETV7 (Homo sapiens, UniProt Q9Y603 1-341).
T3 sequence: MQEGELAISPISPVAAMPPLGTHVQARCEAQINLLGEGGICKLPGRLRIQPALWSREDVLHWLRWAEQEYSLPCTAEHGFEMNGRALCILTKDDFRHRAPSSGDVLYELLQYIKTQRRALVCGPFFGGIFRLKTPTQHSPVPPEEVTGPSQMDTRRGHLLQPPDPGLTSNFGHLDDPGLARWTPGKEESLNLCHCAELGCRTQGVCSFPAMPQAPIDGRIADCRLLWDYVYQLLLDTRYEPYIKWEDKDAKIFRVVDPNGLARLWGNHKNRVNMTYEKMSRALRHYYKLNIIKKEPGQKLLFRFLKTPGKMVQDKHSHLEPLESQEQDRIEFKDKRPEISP
In short, it runs like this:
as §1

Another assay concerns the target T4, GABPA (Homo sapiens, UniProt Q06546 1-454).
T4 sequence: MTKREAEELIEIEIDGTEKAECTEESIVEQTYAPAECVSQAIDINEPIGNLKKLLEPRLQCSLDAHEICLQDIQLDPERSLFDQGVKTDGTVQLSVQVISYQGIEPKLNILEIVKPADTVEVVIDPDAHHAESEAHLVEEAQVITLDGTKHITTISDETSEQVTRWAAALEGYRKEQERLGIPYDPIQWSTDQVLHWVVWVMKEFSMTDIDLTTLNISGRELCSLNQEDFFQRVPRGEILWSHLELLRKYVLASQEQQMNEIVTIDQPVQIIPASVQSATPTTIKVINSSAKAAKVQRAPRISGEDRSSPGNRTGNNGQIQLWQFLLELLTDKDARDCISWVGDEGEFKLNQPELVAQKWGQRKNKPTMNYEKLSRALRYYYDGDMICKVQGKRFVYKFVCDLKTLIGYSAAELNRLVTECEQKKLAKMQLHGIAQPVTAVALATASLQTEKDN
In short, it runs like this: as §1

A further assay addresses ELF1 (Homo sapiens, UniProt P32519 1-619). In short, it runs like this: as §1
The target in another assay is T5, EHF (Homo sapiens, UniProt Q9NZC4 1-300).
T5 sequence: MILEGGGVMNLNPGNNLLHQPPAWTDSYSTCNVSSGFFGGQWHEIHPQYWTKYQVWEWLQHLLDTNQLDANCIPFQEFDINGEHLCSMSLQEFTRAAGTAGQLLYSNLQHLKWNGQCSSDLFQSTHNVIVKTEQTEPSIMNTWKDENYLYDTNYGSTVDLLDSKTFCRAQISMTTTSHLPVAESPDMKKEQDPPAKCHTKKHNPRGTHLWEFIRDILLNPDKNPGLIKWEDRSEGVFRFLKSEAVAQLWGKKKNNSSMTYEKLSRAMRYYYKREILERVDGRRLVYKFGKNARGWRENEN
Summed up: as §1

A further assay deals with T6, FEV (Homo sapiens, UniProt Q99581 1-238).
T6 sequence: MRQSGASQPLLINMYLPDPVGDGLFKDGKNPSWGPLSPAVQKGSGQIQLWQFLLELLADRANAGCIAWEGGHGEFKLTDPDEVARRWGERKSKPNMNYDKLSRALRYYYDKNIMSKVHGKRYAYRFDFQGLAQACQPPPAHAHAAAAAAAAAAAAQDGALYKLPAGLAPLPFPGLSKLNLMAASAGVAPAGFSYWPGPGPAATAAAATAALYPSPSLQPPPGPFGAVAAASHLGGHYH
Summed up:
as §1

For the next assay, the target named is T7, ETS2 (Homo sapiens, UniProt P15036 1-469).
T7 sequence: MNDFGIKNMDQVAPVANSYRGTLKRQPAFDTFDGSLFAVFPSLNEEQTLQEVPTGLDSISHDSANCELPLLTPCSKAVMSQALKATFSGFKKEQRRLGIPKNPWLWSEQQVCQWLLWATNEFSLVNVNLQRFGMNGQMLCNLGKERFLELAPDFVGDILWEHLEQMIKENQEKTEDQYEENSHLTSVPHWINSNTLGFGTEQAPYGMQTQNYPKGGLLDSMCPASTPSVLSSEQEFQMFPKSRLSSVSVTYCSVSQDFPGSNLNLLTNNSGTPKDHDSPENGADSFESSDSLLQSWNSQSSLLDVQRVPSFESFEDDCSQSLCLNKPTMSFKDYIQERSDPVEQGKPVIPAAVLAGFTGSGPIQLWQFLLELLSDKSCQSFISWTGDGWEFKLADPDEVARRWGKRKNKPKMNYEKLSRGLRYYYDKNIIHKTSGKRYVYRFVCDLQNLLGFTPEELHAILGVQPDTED
In short, it runs like this: as §1

The target in the next assay is SPI1 (Homo sapiens, UniProt P17947 1-270). Summed up: as §1
The target of the next assay is ETV1 (Homo sapiens, UniProt P50549 1-477). In short, it runs like this: as §1
ETV1, sequence (P50549 whole entry): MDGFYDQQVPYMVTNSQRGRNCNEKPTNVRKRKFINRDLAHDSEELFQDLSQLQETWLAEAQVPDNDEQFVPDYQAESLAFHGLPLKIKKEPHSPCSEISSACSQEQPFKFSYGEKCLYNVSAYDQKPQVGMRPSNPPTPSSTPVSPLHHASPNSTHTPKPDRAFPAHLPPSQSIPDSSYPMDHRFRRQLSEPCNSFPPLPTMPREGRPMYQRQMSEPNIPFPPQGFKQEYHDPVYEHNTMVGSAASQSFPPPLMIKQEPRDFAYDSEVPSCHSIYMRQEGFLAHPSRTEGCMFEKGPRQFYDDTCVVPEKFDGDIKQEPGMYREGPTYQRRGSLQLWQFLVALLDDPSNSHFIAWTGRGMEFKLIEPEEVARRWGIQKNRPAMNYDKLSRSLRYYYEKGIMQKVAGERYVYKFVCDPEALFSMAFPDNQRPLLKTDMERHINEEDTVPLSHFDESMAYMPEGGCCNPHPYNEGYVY
Another assay has as its target T8, ETV3L (Homo sapiens, UniProt Q6ZN32 1-361).
T8 sequence: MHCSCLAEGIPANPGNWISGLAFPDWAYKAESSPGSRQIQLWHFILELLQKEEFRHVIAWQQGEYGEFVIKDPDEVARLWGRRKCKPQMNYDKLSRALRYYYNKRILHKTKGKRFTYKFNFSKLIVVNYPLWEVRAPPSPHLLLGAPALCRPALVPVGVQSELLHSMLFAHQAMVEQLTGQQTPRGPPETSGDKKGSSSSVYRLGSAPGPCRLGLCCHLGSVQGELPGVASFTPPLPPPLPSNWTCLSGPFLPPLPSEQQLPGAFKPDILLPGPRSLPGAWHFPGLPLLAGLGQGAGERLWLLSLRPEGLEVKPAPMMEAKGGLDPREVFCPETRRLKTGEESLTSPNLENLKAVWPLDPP
In short, it runs like this: as §1

The target of another assay is T9, SPDEF (Homo sapiens, UniProt O95238 1-335).
T9 sequence: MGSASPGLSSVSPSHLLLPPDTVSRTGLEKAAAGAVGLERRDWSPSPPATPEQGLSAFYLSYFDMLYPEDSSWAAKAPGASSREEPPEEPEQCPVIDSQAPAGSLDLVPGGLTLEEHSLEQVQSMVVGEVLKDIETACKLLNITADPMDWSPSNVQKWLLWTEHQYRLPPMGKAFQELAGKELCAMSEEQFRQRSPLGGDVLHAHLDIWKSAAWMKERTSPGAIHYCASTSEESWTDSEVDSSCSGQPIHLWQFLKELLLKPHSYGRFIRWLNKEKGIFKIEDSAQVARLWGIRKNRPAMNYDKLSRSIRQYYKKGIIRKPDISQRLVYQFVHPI
In short, it runs like this: as §1

For a further assay, the target named is T10, ETV3 (Homo sapiens, UniProt P41162-2 1-143).
T10 sequence: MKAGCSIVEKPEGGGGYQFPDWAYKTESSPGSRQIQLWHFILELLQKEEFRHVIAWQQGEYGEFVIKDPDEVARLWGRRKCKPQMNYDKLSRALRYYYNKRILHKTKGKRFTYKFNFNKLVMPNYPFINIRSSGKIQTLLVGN
In short, it runs like this:
as §1

Another assay deals with ETV6 (Homo sapiens, UniProt P41212 1-452). In short, it runs like this:
as §1

ELF1, sequence (P32519 whole entry): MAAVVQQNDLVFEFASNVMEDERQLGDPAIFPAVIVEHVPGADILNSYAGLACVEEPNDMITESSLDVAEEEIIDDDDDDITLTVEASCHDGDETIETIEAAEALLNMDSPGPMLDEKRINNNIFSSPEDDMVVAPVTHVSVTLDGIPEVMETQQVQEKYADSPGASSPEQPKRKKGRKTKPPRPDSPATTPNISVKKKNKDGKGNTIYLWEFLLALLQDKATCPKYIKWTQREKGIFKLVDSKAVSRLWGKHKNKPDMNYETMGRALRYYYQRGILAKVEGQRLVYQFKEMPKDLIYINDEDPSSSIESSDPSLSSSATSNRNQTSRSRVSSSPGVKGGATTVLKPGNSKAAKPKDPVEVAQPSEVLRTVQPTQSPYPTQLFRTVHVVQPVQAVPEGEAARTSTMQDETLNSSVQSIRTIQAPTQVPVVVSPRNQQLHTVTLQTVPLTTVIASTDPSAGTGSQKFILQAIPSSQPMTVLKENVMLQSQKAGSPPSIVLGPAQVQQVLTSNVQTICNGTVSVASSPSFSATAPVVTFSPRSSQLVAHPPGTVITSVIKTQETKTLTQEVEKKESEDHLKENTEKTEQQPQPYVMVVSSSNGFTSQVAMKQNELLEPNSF
ETV6, sequence (P41212 whole entry): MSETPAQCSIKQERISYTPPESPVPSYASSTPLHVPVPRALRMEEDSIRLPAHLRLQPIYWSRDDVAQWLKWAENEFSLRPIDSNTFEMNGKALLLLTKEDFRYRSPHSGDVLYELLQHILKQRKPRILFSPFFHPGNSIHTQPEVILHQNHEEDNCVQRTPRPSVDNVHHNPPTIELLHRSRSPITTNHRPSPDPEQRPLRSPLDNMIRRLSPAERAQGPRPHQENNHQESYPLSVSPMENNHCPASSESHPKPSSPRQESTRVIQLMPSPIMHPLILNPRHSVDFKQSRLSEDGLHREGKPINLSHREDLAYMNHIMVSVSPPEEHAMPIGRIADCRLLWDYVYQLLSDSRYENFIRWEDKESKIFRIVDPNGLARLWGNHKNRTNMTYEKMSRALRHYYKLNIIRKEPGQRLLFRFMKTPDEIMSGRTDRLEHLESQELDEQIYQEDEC

CAGCAA: the binding signal with ELK3 was 1.01 fold enrichment (6-mer frequency, TF over GST control); with ERF, 1.04 fold enrichment (6-mer frequency, TF over GST control); with ETV7, 1.06 fold enrichment (6-mer frequency, TF over GST control).

Take GGCCAC: the binding signal in the assay with GABPA is 1.02 fold enrichment (6-mer frequency, TF over GST control); with ELF1 it was 1.03 fold enrichment (6-mer frequency, TF over GST control); with EHF, 1.03 fold enrichment (6-mer frequency, TF over GST control); in the assay with FEV, 1.05 fold enrichment (6-mer frequency, TF over GST control); with ETS2, 1 fold enrichment (6-mer frequency, TF over GST control).

AAGGGG: the binding signal was 1.36 fold enrichment (6-mer frequency, TF over GST control) with SPI1; 1.05 fold enrichment (6-mer frequency, TF over GST control) in the assay with ELK3; 1.07 fold enrichment (6-mer frequency, TF over GST control) with ETV1.

Turning to GTCTGT, the binding signal in the assay with ETV1 is 1.01 fold enrichment (6-mer frequency, TF over GST control).

For the sequence GACACC, the binding signal with ETV3L was 1.01 fold enrichment (6-mer frequency, TF over GST control).

With CGCATC, in the assay with SPDEF, the binding signal was 1.02 fold enrichment (6-mer frequency, TF over GST control).

AGGACT: the binding signal with GABPA is 1.05 fold enrichment (6-mer frequency, TF over GST control); with ELF1, 1 fold enrichment (6-mer frequency, TF over GST control); in the assay with FEV it was 1.01 fold enrichment (6-mer frequency, TF over GST control); with ETV3 it was 1.06 fold enrichment (6-mer frequency, TF over GST control).

As for CGGAAT, the binding signal is 1 fold enrichment (6-mer frequency, TF over GST control) with SPDEF; 1.02 fold enrichment (6-mer frequency, TF over GST control) in the assay with ETV3; 1.01 fold enrichment (6-mer frequency, TF over GST control) in the assay with ETV6.

As for GGGAAG, in the assay with ETV6, the binding signal is 1.04 fold enrichment (6-mer frequency, TF over GST control).
